PubChem BioAssay (EPA / NIEHS)
The source made the active and inactive calls. The calls were made as follows: active = hit-call score of the fitted dose curve at least 0.9, where 1 is the maximum; inactive = score below 0.9.

test: CCTE_Shafer_MEA_acute_spike_number: CCTE's Neural Acute Assay for Total Number of Spikes, Shafer Lab (AID 2284008);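 as to AC50: curve fitted for decrease in spike count so AC50 reflects inhibitors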
Procedure: CCTE_Shafer_MEA_acute assay is conducted using Axion Biosystems 48 well microelectrode array (MEA) plates and Maestro recording system. Each well of the MEA plate contains a grid of 16 microelectrodes embedded in the culture surface. Electrically active cells, such as neurons, can be cultured over the electrodes, and electrical activity in these cells can be recorded extracellularly. The spontaneous firing of neurons is captured from each electrode on a microsecond timescale providing both temporally and spatially precise data. […] The CCTE_Shafer_MEA_acute assay uses primary cultures of rat cortical neurons. As these cultures mature over time, neural networks develop functional activity and form cohesive networks in which electrical activity can be highly coordinated. Baseline 40-minute recordings are made on days post-plating 13 or 15, followed by a secondary 40-minute recording after chemical exposure.CCTE_Shafer_MEA_acute_spike_number is a component of the CCTE_Shafer_MEA_acute assay. It measures the total number of spikes (action potential firings) in a 40-minute recording in a microelectrode array (MEA) using Axion Biosystems Maestro 768 channel amplifier with the AxIS adaptive spike detector. The recordings before and after chemical treatment are used to calculate a percent change in the spike number in each well. Data from the assay component CCTE_Shafer_MEA_acute_spike_number was analyzed into 1 assay endpoint. This assay endpoint, CCTE_Shafer_MEA_acute_spike_number, was analyzed in the negative analysis fitting direction relative to DMSO as the negative control and baseline of activity. Using a type of functional reporter, gain or loss-of-signal activity can be used to understand electrical activity.
Spontaneous activity in the cortical cultures was recorded using an Axion Biosystems Maestro 768 channel amplifier and Axion Integrated Studios (AxIS) v1.8 (or later) software. The amplifier recorded from all channels simultaneously (gain = 1200 x; sampling rate = 12.5 kHz/channel): raw signals were filtered with a Butterworth band-pass filter (300-5000 Hz), which filters out slower local field potentials leaving only fast potentials, i.e., "spikes", arising from extracellular currents associated with action potentials (Pine 2006; Wheeler and Nam 2011). On-line spike detection of filtered signals was conducted with the AxIS adaptive spike detector, using a threshold of 8x the root mean squared (rms) noise on each channel. Any electrodes with rms noise levels greater than 5 uV were grounded (e.g., no data were recorded). Once grounded, an electrode was grounded for the duration of the experiment. All recordings were conducted at 37 C. Wells were deemed usable if on the day of the exposure >/= 10 electrodes were active (defined as >/= 5 spikes/min). On DIV 13 or 15, a minimum of three wells from one cortical culture preparation were treated with each compound (0.03-40 uM). Prior to recording baseline activity, each mwMEA plate was placed in the Maestro at 37 C and allowed to sit for 20 min while firing rates stabilized. Baseline activity (40 min) was recorded before the addition of each compound. An additional 40 min of spontaneous activity was recorded in the presence of each compound. Changes in network parameters relative to baseline were assessed following compound treatment.

outcome, inactive:
COCCc1ccc(OCC(O)CNC(C)C)cc1 (stereo not given), CC(CN=Cc1ccccc1O)N=Cc1ccccc1O (stereo not given), CC1(C)CCC[C@]2(C)[C@H]3CCO[C@]3(C)CC[C@@H]12, CN(C)C(=S)SC(=S)N(C)C, C=CC(C)(O)CCC=C(C)C (stereo not given), O=C(Nc1ccc2c(O)c(N=Nc3ccc(N=Nc4ccc(S(=O)(=O)O)cc4)cc3)c(S(=O)(=O)O)cc2c1)c1ccccc1, CCOC(=O)C(C#N)=C(c1ccccc1)c1ccccc1, O=CN1CCOCC1

AC50, active:
Oc1c(Cl)cc(Cl)c(Cl)c1Cc1c(O)c(Cl)cc(Cl)c1Cl 0.266 µM, CCCCCCC(CO)CCCC (stereo not given) 5.36 µM
